Experimental data reported in PubChem BioAssay (NCI).
This is part of a sample that, as a whole, favours compounds with a hit. Of some 79,000 tested, about 15% had one in any assay. Unmarked numbers belong to inactive results. Active and inactive are the calls of the source. No stated cut-off is given here; in the data, active means growth inhibition above about 70%; inactive means the rest.

Columns and labels:
[1] = NCI Yeast Anticancer Drug Screen. Data for the rad52 strain (AID 147);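 further: 0% = growth of vehicle-treated control cultures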; conditions: S. cerevisiae rad52 mutant growth inhibition, active compounds read high
Procedure, shortened: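 Read-out: growth inhibition versus vehicle-treated controls. Cells were a DNA repair-deficient yeast strain treated with compounds.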

[2] = NCI Yeast Anticancer Drug Screen. Data for the wt1 strain (AID 149);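 further: 0% = growth of vehicle-treated wt1 cultures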; conditions: S. cerevisiae wt1 strain (SPY 50644) growth inhibition, active compounds read high
Procedure, shortened: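 Readout: yeast growth inhibition, normalised to vehicle controls, in the wt1 strain exposed to test compounds.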

[3] = NCI Yeast Anticancer Drug Screen. Data for the rad50EPP+ strain (AID 151);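 further: 0% = growth of vehicle-treated control cultures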; conditions: S. cerevisiae rad50 mutant strain, active compounds read high
Procedure, shortened: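 Growth inhibition read against vehicle controls in rad50EPP+ yeast, a strain altered in DNA damage repair, after compound exposure.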

[4] = NCI Yeast Anticancer Drug Screen. Data for the rad50 strain (AID 155);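 further: 0% = growth of vehicle-only cultures of the same strain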; conditions: S. cerevisiae rad50 strain growth inhibition, active compounds read high
Procedure, shortened: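 Compounds were tested on a yeast strain with an engineered DNA damage repair alteration; the reported value is growth inhibition normalised to vehicle treatment.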

[5] = NCI Yeast Anticancer Drug Screen. Data for the mec2-1 strain (AID 157); conditions: S. cerevisiae mec2-1 strain, active compounds read high
Procedure, shortened: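 Yeast mec2-1 mutant treated with compound. Readout: growth inhibition vs vehicle controls.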

[6] = NCI Yeast Anticancer Drug Screen. Data for the rad14 strain (AID 159);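 further: 0% = growth of vehicle-treated control cultures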; conditions: S. cerevisiae rad14 strain growth inhibition, active compounds read high
Procedure, shortened: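 Compound-treated yeast with a defined DNA-repair lesion; growth inhibition normalised to vehicle-treated cultures.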

[7] = NCI Yeast Anticancer Drug Screen. Data for the sgs1 mgt1 strain (AID 161);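 further: 0% = growth of cultures given vehicle only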; conditions: S. cerevisiae sgs1 mgt1 strain, active compounds read high
Procedure, shortened: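 Test agents were incubated with a DNA-repair-mutant yeast strain. Growth was then read and compared against vehicle-treated controls.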

[8] = NCI Yeast Anticancer Drug Screen. Data for the CLN2oe strain (AID 163);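 further: 0% = growth of vehicle-only control cultures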; conditions: S. cerevisiae CLN2oe strain, active compounds read high
Procedure, shortened: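 Read-out: yeast growth inhibition, expressed relative to vehicle-only controls. The strain bears an engineered cell-cycle alteration.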

[9] = NCI Yeast Anticancer Drug Screen. Data for the wt2 strain (AID 169);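 further: 0% = growth of vehicle-treated yeast cultures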; conditions: S. cerevisiae wt2 strain growth inhibition, active compounds read high
Procedure, shortened: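 Read-out: growth inhibition versus vehicle-treated control cultures after compound exposure of the yeast strain.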

[10] = NCI Yeast Anticancer Drug Screen. Data for the mlh1 strain (AID 171);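 further: 0% = growth of vehicle-treated control cultures of the same strain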; conditions: S. cerevisiae mlh1 strain growth inhibition, active compounds read high
Procedure, shortened: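 Read-out: growth inhibition versus vehicle controls. Strain: engineered yeast with a defined DNA repair or cell cycle defect, compound-treated.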

[11] = NCI Yeast Anticancer Drug Screen. Data for the mlh1 rad18 strain (AID 175); conditions: S. cerevisiae mlh1 rad18 strain growth inhibition, active compounds read high
Procedure, shortened: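 Yeast w/ defined DNA-repair lesions; compound exposure; growth vs vehicle controls → % inhibition.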

[12] = NCI Yeast Anticancer Drug Screen. Data for the rad18 strain (AID 177); conditions: S. cerevisiae rad18 mutant growth inhibition, active compounds read high
Procedure, shortened: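 Readout: growth inhibition vs vehicle controls. Cells: genetically altered yeast strain, DNA repair defect.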

[13] = at 5.0 µM (retest, dose inferred, filed as 0.5)
[14] = at 50.0 µM (retest, dose inferred, filed as 5.0)

SMILES: Cc1ccc(N=Nc2ccc(O)c(C)c2)cc1
- growth inhibition ([1]; at 1.2 µM): 6%
- growth inhibition ([1]; at 3.7 µM): 10%
- growth inhibition ([1]; at 11.0 µM): 88% (active)
- growth inhibition ([1]; at 33.0 µM): 98% (active)
- growth inhibition ([1]; at 100.0 µM): 87% (active)
- growth inhibition ([2]; at 1.2 µM): 5%
- growth inhibition ([2]; at 3.7 µM): -2%
- growth inhibition ([2]; at 11.0 µM): 92% (active)
- growth inhibition ([2]; at 33.0 µM): 98% (active)
- growth inhibition ([2]; at 100.0 µM): 85% (active)
- growth inhibition ([3]; at 1.2 µM): 20%
- growth inhibition ([3]; at 3.7 µM): 39%
- growth inhibition ([3]; at 11.0 µM): 53%
- growth inhibition ([3]; at 33.0 µM): 96% (active)
- growth inhibition ([3]; at 100.0 µM): 82% (active)
- growth inhibition ([4]; at 1.2 µM): 9%
- growth inhibition ([4]; at 3.7 µM): 18%
- growth inhibition [4, 13]: 38%
- growth inhibition ([4]; at 11.0 µM): 95% (active)
- growth inhibition ([4]; at 33.0 µM): 98% (active)
- growth inhibition [4, 14]: 56%
- growth inhibition ([4]; at 50.0 µM): 91.2% (active)
- growth inhibition ([4]; at 100.0 µM): 94% (active)
- growth inhibition ([5]; at 1.2 µM): 10%
- growth inhibition ([5]; at 3.7 µM): 11%
- growth inhibition [5, 13]: 52%
- growth inhibition ([5]; at 11.0 µM): 80% (active)
- growth inhibition ([5]; at 33.0 µM): 97% (active)
- growth inhibition [5, 14]: 66%
- growth inhibition ([5]; at 50.0 µM): 92.5% (active)
- growth inhibition ([5]; at 100.0 µM): 79% (active)
- growth inhibition ([6]; at 1.2 µM): 4%
- growth inhibition ([6]; at 3.7 µM): -7%
- growth inhibition ([6]; at 11.0 µM): 68%
- growth inhibition ([6]; at 33.0 µM): 96% (active)
- growth inhibition ([6]; at 100.0 µM): 89% (active)
- growth inhibition [7, 13]: -16%
- growth inhibition [7, 14]: 91% (active)
- growth inhibition ([7]; at 50.0 µM): 92.5% (active)
- growth inhibition ([8]; at 1.2 µM): -2%
- growth inhibition ([8]; at 3.7 µM): -18%
- growth inhibition ([8]; at 11.0 µM): 97% (active)
- growth inhibition ([8]; at 33.0 µM): 97% (active)
- growth inhibition ([8]; at 100.0 µM): 78% (active)
- growth inhibition ([9]; at 1.2 µM): 5%
- growth inhibition ([9]; at 3.7 µM): 14%
- growth inhibition ([9]; at 11.0 µM): 91% (active)
- growth inhibition ([9]; at 33.0 µM): 98% (active)
- growth inhibition ([9]; at 100.0 µM): 79% (active)
- growth inhibition ([10]; at 1.2 µM): 19%
- growth inhibition ([10]; at 3.7 µM): 10%
- growth inhibition ([10]; at 11.0 µM): 91% (active)
- growth inhibition ([10]; at 33.0 µM): 97% (active)
- growth inhibition ([10]; at 100.0 µM): 80% (active)
- growth inhibition [11, 13]: 37%
- growth inhibition [11, 14]: 51%
- growth inhibition ([11]; at 50.0 µM): 91.9% (active)
- growth inhibition ([12]; at 1.2 µM): 27%
- growth inhibition ([12]; at 3.7 µM): 27%
- growth inhibition ([12]; at 11.0 µM): 89% (active)
- growth inhibition ([12]; at 33.0 µM): 98% (active)
- growth inhibition ([12]; at 100.0 µM): 91% (active)
